C diff HTS = inhibitors of Clostridium difficile growth | Clostridium difficile clinical isolate growth, OD600, 24 h; active compounds read low | 86,000 tested, 0.25% active | AID 1259249 | growth activity, negative = inhibition, % at 16 µg/mL (by protocol);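 active = mean growth activity at or below -80% and every replicate also at or below -80%; inconclusive = mean at or below -80% but some replicate above -80%; inactive = mean growth activity above -80%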
Pf Dd2 inh = blocks growth of Plasmodium falciparum Dd2 parasites. P. falciparum Dd2 growth, SYBR Green, 72 h; active compounds read low. AID 1159554. 94,000 tested, 2.3% active. activity change, % at 10 µM; in the data active = activity change below about -80%; inconclusive = no clear call, values can overlap the other calls
T cruzi growth-1 = T. cruzi proliferation inhibition; T. cruzi beta-gal in NIH3T3, GalScreen luminescence, 90 h; inhibition, % at 8.34 µM; 77,000 tested, 5.9% active;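 active = mean inhibition above about 93%, with at least 55% of replicates each passing it, limit read from the data, passing the limit was not always enough; inconclusive = only one of those two conditions holds; inactive = neither condition holds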
T cruzi growth-2 = inhibitors of T. cruzi proliferation | T. cruzi beta-gal in NIH3T3, GalScreen luminescence, 90 h | 5,600 tested, 72% active | AID 651739 | shares compounds with T cruzi growth-1 | inhibition, % at 8.35 µM;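 active = mean replicate inhibition above about 95% and at least 55% of replicates individually reaching it, limit read from the data; inconclusive = only one of the two criteria is met; inactive = neither criterion is met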
T cruzi growth-3 = blocks T. cruzi growth in NIH3T3 host cells; AID 651740; shares compounds with T cruzi growth-1; T. cruzi beta-gal in NIH3T3, GalScreen luminescence, 90 h; inhibition, % at 2.09 µM; 5,600 tested, 21% active;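 active = mean inhibition above about 95%, with at least 55% of replicates also reaching it, limit read from the data; inconclusive = meets just one of the two conditions; inactive = meets neither condition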
3T3 cytotox = NIH/3T3 (mouse) viability loss; shares compounds with T cruzi growth-1; NIH/3T3 viability, CellTiter-Glo ATP luminescence, 90 h; cytotoxicity (signal decrease), % at 8.35 µM; 5,600 tested, 14% active; AID 651742;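 active = mean signal decrease across replicates above about 35% based on untreated-well scatter, with enough replicates individually passing, limit read from the data; inconclusive = no rule stated though some were filed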
3T3 cytotox 2 = kills mouse NIH/3T3 fibroblasts; shares compounds with T cruzi growth-1; inhibition, % at 24.9 µM; NIH/3T3 viability, CellTiter-Glo ATP luminescence, 90 h; 5,600 tested, 56% active;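 active = mean loss of cell viability signal at or above a set limit, and enough replicates individually reaching it; inconclusive = meets only the mean limit or only the replicate share; inactive = meets neither condition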
Large screens that a line does not name were inactive (follow-up assays come after a bar, where shown). Sampled rows, rich in hits. Any-hit rate of the full collection: about 6.8%.

COc1ccc(S(=O)(=O)Nc2ccc3c(c2)CC(=O)N([C@H](C)CO)C[C@H](C)[C@@H](CN(C)C(=O)Nc2ccc4c(c2)OCO4)O3)cc1	none
COc1ccccc1-c1ccc([C@@H]2[C@@H](C#N)N(C(=O)NC(C)C)[C@@H]2CO)cc1	T cruzi growth-1 99 | T cruzi growth-2 96 | T cruzi growth-3 inactive | 3T3 cytotox inactive | 3T3 cytotox 2 38
CC(C)CC#Cc1ccc2c(c1)O[C@H](CN(C)Cc1ccccn1)[C@H](C)CN([C@H](C)CO)S2(=O)=O	T cruzi growth-1 115 (no result: C diff HTS) | T cruzi growth-2 106 | T cruzi growth-3 inactive | 3T3 cytotox inactive | 3T3 cytotox 2 107
C[C@@H]1CCCCO[C@@H](CN(C)S(=O)(=O)c2ccccc2)[C@@H](C)CN([C@@H](C)CO)C(=O)c2cc(NC(=O)C3CCCCC3)ccc2O1	none
C[C@@H]1CN([C@H](C)CO)C(=O)Cc2cc(NC(=O)CCN3CCOCC3)ccc2O[C@@H]1CN(C)C	none (no result: T cruzi growth-1)
CNC(=O)C[C@@H]1CC[C@H]2[C@H](COc3ccc(NC(=O)c4ccc(C(F)(F)F)cc4)cc3C(=O)N2C)O1	none
C[C@@H]1CCCCO[C@H](CN(C)Cc2ccc3c(c2)OCO3)[C@H](C)CN([C@H](C)CO)C(=O)c2cc(NS(=O)(=O)c3ccc(F)cc3)ccc2O1	none (no result: C diff HTS)
CCCC(=O)N1CCC2(CC1)CN(C(C)=O)[C@H](CO)c1c2c2ccc(OC)cc2n1C	none (no result: T cruzi growth-1)
C[C@@H]1CCCCO[C@@H](CN(C)C(=O)CCC(F)(F)F)[C@@H](C)CN([C@@H](C)CO)C(=O)c2cc(NC(=O)Nc3ccc4c(c3)OCO4)ccc2O1	none
C[C@H]1CN([C@@H](C)CO)C(=O)c2cccc(NC(=O)Nc3ccc4c(c3)OCO4)c2O[C@H]1CN(C)Cc1ccc(C(=O)Nc2ccccc2N)cc1	none (no result: C diff HTS)
COc1ccc(S(=O)(=O)N(C)C[C@@H]2Oc3ccc(NS(=O)(=O)c4ccc(F)cc4)cc3C(=O)N([C@@H](C)CO)C[C@H]2C)cc1	none
COc1ccc(S(=O)(=O)N(C)C[C@@H]2Oc3ncc(-c4ccncc4)cc3C(=O)N([C@H](C)CO)C[C@@H]2C)cc1	none
C[C@@H]1CN([C@H](C)CO)C(=O)c2cc(NC(=O)c3ccccc3)ccc2O[C@@H](C)CCCCO[C@H]1CN(C)C(=O)Nc1ccc(F)cc1	none
C[C@H]1CN([C@@H](C)CO)C(=O)c2cc(N(C)C)ccc2O[C@H]1CN(C)CC1CCCCC1	none
C[C@H](CO)N1C[C@H](C)[C@@H](CN(C)C(=O)Nc2cccc3ccccc23)OCCCC[C@H](C)Oc2ccc(NS(=O)(=O)c3ccc(Cl)cc3)cc2C1=O	none
C[C@@H]1CN([C@H](C)CO)C(=O)c2ccccc2-c2ccccc2CO[C@H]1CN(C)C(=O)Nc1ccnc(N2CCOCC2)c1	T cruzi growth-1 inconclusive | T cruzi growth-2 96 | T cruzi growth-3 inactive | 3T3 cytotox inactive | 3T3 cytotox 2 inactive
C[C@@H]1CCCCO[C@H](CN(C)S(=O)(=O)c2ccccc2)[C@H](C)CN([C@@H](C)CO)C(=O)c2cc(NC(=O)Nc3ccc(C(F)(F)F)cc3)ccc2O1	Pf Dd2 inh inconclusive, T cruzi growth-1 107 | T cruzi growth-2 96 | T cruzi growth-3 111 | 3T3 cytotox inactive | 3T3 cytotox 2 inactive
N#C[C@@H]1[C@@H](c2ccc(-c3ccc(F)cc3)cc2)[C@@H](CO)N1c1nc(-c2ccccc2)cs1	T cruzi growth-1 105.2 | T cruzi growth-2 107.9 | T cruzi growth-3 95.7 | 3T3 cytotox inactive | 3T3 cytotox 2 inactive
C[C@@H]1CN([C@H](C)CO)S(=O)(=O)c2ccc(-c3ccccc3F)cc2O[C@H]1CN(C)Cc1cccnc1	none
C=CC[C@]1(C(=O)N2CCOCC2)COC(c2ccc(OCCCO)cc2)=N1	none (no result: Pf Dd2 inh, T cruzi growth-1)
C[C@H]1CN([C@@H](C)CO)S(=O)(=O)c2ccc(C3=CCCCC3)cc2O[C@H]1CN(C)Cc1ccncc1	T cruzi growth-1 113.6 | T cruzi growth-2 inactive | T cruzi growth-3 inactive | 3T3 cytotox 51.0 | 3T3 cytotox 2 65.9
CO[C@@H]1CN(C)C(=O)c2ccc(NC(C)=O)cc2OC[C@@H](C)N(Cc2ccncc2)C[C@@H]1C	none (no result: T cruzi growth-1)
COc1ccccc1-c1ccc([C@@H]2[C@H](C#N)N(C(=O)C3CCC3)[C@H]2CO)cc1	none
C[C@H](NC(=O)[C@@H]1[C@@H](CO)[C@@H]2Cn3c(ccc(C4=CCCC4)c3=O)[C@H]1N2C(=O)C1CC1)c1ccccc1	none (no result: T cruzi growth-1)
C[C@@H]1CN([C@H](C)CO)C(=O)Cc2cc(NC(=O)Nc3ccc(F)cc3)ccc2O[C@H]1CN(C)C(=O)NC1CCCCC1	none
C[C@H]1CN([C@@H](C)CO)C(=O)c2cccc(NC(=O)C3CCOCC3)c2O[C@H]1CN(C)Cc1ccncc1	none
CCCc1cn(CC[C@@H]2CC[C@@H](NC(=O)Nc3ccccc3F)[C@H](CO)O2)nn1	none (no result: C diff HTS)
Cc1noc(C)c1S(=O)(=O)Nc1ccc2c(c1)C(=O)N([C@H](C)CO)C[C@@H](C)[C@@H](CN(C)C(=O)Nc1cccc3ccccc13)OCCCC[C@@H](C)O2	Pf Dd2 inh -88.1
C[C@H](CO)N1C[C@H](C)[C@@H](CN(C)S(=O)(=O)c2ccc(Cl)cc2)OCCCC[C@H](C)Oc2ccc(NC(=O)C3CCCCC3)cc2C1=O	T cruzi growth-1 107 | T cruzi growth-2 104 | T cruzi growth-3 inactive | 3T3 cytotox inactive | 3T3 cytotox 2 inactive
C[C@H](CO)N1C[C@H](C)[C@H](CN(C)C(=O)Cc2ccccc2)OCCCC[C@H](C)Oc2ccc(N(C)C)cc2C1=O	T cruzi growth-1 104 | T cruzi growth-2 inconclusive | T cruzi growth-3 inactive | 3T3 cytotox inactive | 3T3 cytotox 2 inactive
CC(C)CC#Cc1ccc2c(c1)O[C@@H](CN(C)C(=O)Nc1ccccc1F)[C@H](C)CN([C@H](C)CO)S2(=O)=O	T cruzi growth-1 115 | T cruzi growth-2 109 | T cruzi growth-3 inactive | 3T3 cytotox inactive | 3T3 cytotox 2 78
Cc1ccc(S(=O)(=O)Nc2ccc3c(c2)CC(=O)N([C@@H](C)CO)C[C@H](C)[C@H](CN(C)C(=O)NC(C)C)O3)cc1	none
CC(C)CC#Cc1ccc2c(c1)O[C@H](CN(C)C(=O)NC1CCCC1)[C@H](C)CN([C@H](C)CO)S2(=O)=O	T cruzi growth-1 120 | T cruzi growth-2 103 | T cruzi growth-3 inactive | 3T3 cytotox inactive | 3T3 cytotox 2 104
CC(C)CC#Cc1ccc2c(c1)O[C@@H](CN(C)C(=O)C1CCC1)[C@H](C)CN([C@H](C)CO)S2(=O)=O	T cruzi growth-1 inconclusive | T cruzi growth-2 102 | T cruzi growth-3 inactive | 3T3 cytotox inactive | 3T3 cytotox 2 101
C[C@@H]1CCCCO[C@H](CN(C)C(=O)Nc2ccc3c(c2)OCO3)[C@@H](C)CN([C@H](C)CO)C(=O)c2cc(NC(=O)Nc3ccc4c(c3)OCO4)ccc2O1	none (no result: C diff HTS)

Source: PubChem BioAssay (Broad Institute)
